IDE exosite inh – displaces the probe from the exo-site of human IDE | P14735 | z-score at 20 µM | hit rate 6.3% among 17,000 | purified IDE, FL-6b probe fluorescence polarization; active compounds read low;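 active = z-score of -3 or lower, meaning strong loss of probe binding signal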;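 also: His-tagged human IDE residues 42-1019 made in E. coli with 30 nM FL-6b probe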
Target sequence (P14735 42-1019 limits assumed): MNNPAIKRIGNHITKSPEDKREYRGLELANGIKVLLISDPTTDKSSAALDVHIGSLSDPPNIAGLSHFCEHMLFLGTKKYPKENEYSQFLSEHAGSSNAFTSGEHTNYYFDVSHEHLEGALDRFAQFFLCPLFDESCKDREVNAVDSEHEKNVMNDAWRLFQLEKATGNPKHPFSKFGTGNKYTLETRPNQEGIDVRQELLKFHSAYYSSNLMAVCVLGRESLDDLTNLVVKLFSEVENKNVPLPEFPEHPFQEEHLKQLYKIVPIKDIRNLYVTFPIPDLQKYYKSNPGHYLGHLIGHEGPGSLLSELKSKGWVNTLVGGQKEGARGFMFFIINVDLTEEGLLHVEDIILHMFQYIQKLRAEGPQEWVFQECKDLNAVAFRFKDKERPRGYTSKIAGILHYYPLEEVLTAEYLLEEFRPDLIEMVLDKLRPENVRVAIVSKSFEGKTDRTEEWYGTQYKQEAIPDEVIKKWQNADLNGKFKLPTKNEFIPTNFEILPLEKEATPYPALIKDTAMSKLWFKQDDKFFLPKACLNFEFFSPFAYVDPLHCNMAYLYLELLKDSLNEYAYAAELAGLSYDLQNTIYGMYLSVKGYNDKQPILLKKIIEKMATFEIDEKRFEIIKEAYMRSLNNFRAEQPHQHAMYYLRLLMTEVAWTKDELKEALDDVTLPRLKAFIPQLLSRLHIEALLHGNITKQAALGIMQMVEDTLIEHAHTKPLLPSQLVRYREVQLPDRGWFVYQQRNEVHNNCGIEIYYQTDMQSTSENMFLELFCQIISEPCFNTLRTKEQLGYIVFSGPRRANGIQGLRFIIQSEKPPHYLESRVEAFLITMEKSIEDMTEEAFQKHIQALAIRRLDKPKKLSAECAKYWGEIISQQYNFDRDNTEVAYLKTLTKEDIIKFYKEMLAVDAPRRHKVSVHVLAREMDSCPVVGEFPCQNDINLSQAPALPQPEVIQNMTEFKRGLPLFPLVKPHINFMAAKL
Active calls of the source: *. This excerpt belongs to a sample that is enriched for hits.

SMILES	IDE exosite inh
COc1ccc(C#Cc2ccc([C@@H]3[C@@H](CO)N4C(=O)CN(C(=O)c5ccccc5)C[C@H]34)cc2)cc1	-0.18
C[C@@H]1CC=CC[C@H](c2cccc(Cl)c2)NC(=O)[C@@H](Cc2ccccc2)N(C)C(=O)c2ccccc2O1 (mixture of isomers)	0.78
COc1cccc(S(=O)(=O)N2CCCCN3[C@H](CO)[C@@H](c4ccc(-c5cccnc5)cc4)[C@@H]3C2)c1	-3.5*
COc1ccc(S(=O)(=O)N2CCCCN3[C@@H](CO)[C@H](c4ccc(C#CC(C)C)cc4)[C@@H]3C2)cc1	4.1
CCS(=O)(=O)N1CCCCN2[C@H](C1)[C@H](c1ccc(C#Cc3ccccn3)cc1)[C@@H]2CO	-0.6
O=C1N[C@@H](c2ccccc2)COCc2cnnn2CC[C@H]1Cc1ccc(C(F)(F)F)cc1	0.67
CCC(=O)N1CCCCN2[C@H](CO)[C@H](c3ccc(C#Cc4cccnc4)cc3)[C@H]2C1	-3.2*
COCC(=O)N(C)C[C@@H]1[C@@H](c2ccccc2)[C@H](CO)N1C(=O)Cc1ccncc1	0.34
CN1C(=O)c2cc(NC(=O)Nc3ccccc3Cl)ccc2OC[C@H]2O[C@H](CC(=O)NCCCN3CCOCC3)CC[C@@H]21	-14*
CC(C)CC#Cc1ccc([C@@H]2[C@@H](CO)N3C(=O)CN(C(=O)CN4CCOCC4)C[C@@H]23)cc1	2.8
O=S(=O)(Cc1ccccc1)N1CCCCN2[C@H](CO)[C@H](c3ccc(-c4cncnc4)cc3)[C@H]2C1	0.63
Cc1ccc(-c2ccc([C@@H]3[C@H]4CN(C(=O)CN5CCOCC5)CC(=O)N4[C@H]3CO)cc2)cc1	-2.1
COCC(=O)N1CCCCN2[C@@H](CO)[C@H](c3ccc(C#Cc4ccccc4)cc3)[C@@H]2C1	-11*
COc1ccccc1-c1ccc([C@@H]2[C@@H](CO)N3CCCCN(C(=O)CN4CCOCC4)C[C@H]23)cc1	1.9
CCC(=O)NC[C@H]1[C@@H](c2ccc(-c3ccccc3)cc2)[C@H](CO)N1C(=O)C1CC1	1.1
O=C(Nc1ccc2c(c1)[C@@H]1C[C@@H](CC(=O)N3CCc4ccccc4C3)O[C@@H](CO)[C@@H]1O2)c1ccc2c(c1)OCO2	-0.93
O=C(Nc1ccc2c(c1)[C@H]1C[C@@H](CC(=O)N3CCc4ccccc4C3)O[C@@H](CO)[C@H]1O2)c1ccc2c(c1)OCO2	-1
CCC(=O)N(C[C@H]1[C@H](c2ccccc2)[C@@H](CO)N1S(C)(=O)=O)C(C)C	5.4
Cc1cccc(-c2ccc([C@@H]3[C@@H](CO)N4C(=O)CN(C(=O)Cc5ccccn5)C[C@@H]34)cc2)c1	-12*
COc1ccc2c3c(n(C)c2c1)[C@H](CO)N(Cc1ccc(Cl)cc1)CC31CCN(CC2CC2)CC1	0.64
N#C[C@H]1[C@@H](c2ccc(C#CC3CC3)cc2)[C@@H](CO)N1S(=O)(=O)c1ccccc1	1.7
CN1C(=O)c2cc(NS(C)(=O)=O)ccc2OC[C@@H]2O[C@H](CC(=O)N3CCOCC3)CC[C@H]21	0.59
COCC#Cc1ccc([C@H]2[C@H](CO)N3CCCCN(C(=O)COC)C[C@@H]23)cc1	3.5
COc1cccc(C(=O)Nc2ccc3c(c2)OC[C@@H](C)N(CCc2ccccc2)C[C@H](C)[C@@H](OC)CN(C)C3=O)c1	1.1
CN(C)CC(=O)N1[C@H](CO)[C@@H](c2ccc(-c3ccccc3F)cc2)[C@@H]1C#N	-3.4*
SMILES	IDE exosite inh
CCCC#Cc1ccc([C@@H]2[C@H](CO)N3C(=O)CN(C(=O)Nc4ccc(F)cc4)C[C@@H]23)cc1	3.4
O=C1CN(Cc2ccccc2)C[C@@H]2[C@H](c3ccc(-c4ccccc4F)cc3)[C@H](CO)N12	0.25
CCCC#Cc1ccc([C@@H]2[C@@H](CO)N3CCCCN(S(C)(=O)=O)C[C@@H]23)cc1	3.7
Cc1cccc(-c2ccc(C3[C@@H]4CN(Cc5cccc(F)c5)C[C@H]3N4)cc2)c1 (stereo not given in full)	-0.44
c1cncc(CN2C[C@@H]3N[C@H](C2)C3c2ccc(-c3cccnc3)cc2)c1 (stereo not given in full)	1.8
O=C1N[C@@H](c2ccccc2)COCc2cn(nn2)CC[C@H]1Cc1cccc(Cl)c1	-0.097
C[C@@H](O)C#Cc1ccc([C@@H]2[C@H](CO)N3CCCCN(C(=O)Nc4ccccc4)C[C@@H]23)cc1	3.6
O=C(NC1CCCC1)N1CCCCN2[C@@H](CO)[C@H](c3ccc(-c4cccnc4)cc3)[C@@H]2C1	-2.9
COc1cccc(C#Cc2ccc([C@@H]3[C@H](CO)N4C(=O)CN(C(=O)C5CC5)C[C@@H]34)cc2)c1	-6.3*
CS(=O)(=O)N1CC(=O)N2[C@H](CO)[C@H](c3ccc(Br)cc3)[C@@H]2C1	-0.52
Cc1ccc(-c2ccc([C@H]3[C@H](CO)N4C(=O)CN(C(=O)c5cccnc5)C[C@@H]34)cc2)cc1	-3.2*
O=C(CN1CCOCC1)N1C[C@@H]2N[C@H](C1)C2c1ccc(-c2ccccc2)cc1 (stereo not given in full)	1.6
CN(C)CC#Cc1ccc([C@@H]2[C@@H](CO)N3CCCCN(C(=O)CN(C)C)C[C@H]23)cc1	1.4
O=C(NC[C@@H]1N[C@@H](CO)[C@H]1c1ccc(C2=CCCCC2)cc1)c1ccc(F)cc1	4.1
